This is a sample that favours compounds with a hit; in the whole collection about 1.2% have one here.
RGS16-Gao HTS: RGS16-Galphao interaction regulator (human). bead-based flow cytometry RGS16-Galphao binding, fluorescence; actives lie on both sides. O15492+P09471. binding response (% of control), % at 10 µM. hit rate 0.38% among 220,000. AID 1441; call rule not given here;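 further: Galphao activated by GDP with aluminum fluoride before binding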
Target sequence (O15492 whole entry, looked up): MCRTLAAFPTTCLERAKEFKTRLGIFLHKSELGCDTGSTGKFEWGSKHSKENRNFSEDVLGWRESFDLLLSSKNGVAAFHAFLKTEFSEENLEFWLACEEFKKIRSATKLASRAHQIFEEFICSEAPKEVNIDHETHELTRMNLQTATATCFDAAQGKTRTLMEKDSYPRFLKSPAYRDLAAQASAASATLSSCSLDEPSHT
Target sequence (P09471 whole entry, looked up): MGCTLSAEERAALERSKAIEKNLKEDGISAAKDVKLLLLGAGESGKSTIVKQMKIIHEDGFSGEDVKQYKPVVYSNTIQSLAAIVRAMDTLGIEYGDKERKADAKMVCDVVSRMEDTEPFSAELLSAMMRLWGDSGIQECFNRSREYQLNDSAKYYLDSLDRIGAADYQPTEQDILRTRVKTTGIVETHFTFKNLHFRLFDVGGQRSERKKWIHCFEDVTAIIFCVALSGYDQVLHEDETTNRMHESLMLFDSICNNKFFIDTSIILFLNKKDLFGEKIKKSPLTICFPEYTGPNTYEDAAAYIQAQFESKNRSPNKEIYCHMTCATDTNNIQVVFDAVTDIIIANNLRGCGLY
RGS4-Gao reg: modulates binding of RGS4 to human Galphao; binding response (% of control), % at 10 µM; Multiplexed bead flow cytometry; actives lie on both sides; hit rate 0.33% among 220,000; in the data active means binding response below about 49% or above about 150%; inactive means in between;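 further: fluorescent Galphao activated with aluminum fluoride binding bead-coupled RGS4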
Target sequence (P09471 whole entry, looked up): as above
GSH bead fluor: GSH bead compound fluorescence profile; GSH beads flow cytometry, compound fluorescence 488/530 nm; active compounds read high; fluorescence (KMESF) at 10 µM; hit rate 0.25% among 190,000; in the data active means fluorescence above about 89;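 further: glutathione beads carrying GST-tagged Bcl family fusion proteins plus one bare bead set; values are compound well signal with DMSO vehicle wells as background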
RGS8-Gao: human RGS8-Galphao interaction regulation. multiplexed bead flow cytometry, RGS8-Galphao binding; actives lie on both sides. P09471. AID 1423. hit rate 0.34% among 220,000. response (percent of control binding), % at 10 µM; in the data active means response below about 60% or above about 140%; inactive means in between;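 further: Galphao activated as the GDP aluminium fluoride complex binding bead-coupled RGS8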
Avidin bead fluor: avidin bead compound fluorescence profile. Avidin beads, compound fluorescence 488/530 nm, flow cytometry; active compounds read high. fluorescence (KMESF) at 10 µM. hit rate 0.38% among 220,000; in the data active means fluorescence above about 47
RGS7-Gao reg: regulators of human RGS7-Galphao interaction; P09471; Multiplexed bead flow cytometry, RGS7-Galphao binding; actives lie on both sides; binding response (% of control), % at 10 µM; hit rate 0.35% among 220,000; AID 1439; in the data active means binding response below about 49% or above about 150%; inconclusive means no clear call, values can overlap the other calls; inactive means in between;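 further: fluorescent Galphao held in activated GDP-AlF4 state binding bead-coupled RGS7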
* marks the source's active call; other numbers are inactive results; i = inactive; u = inconclusive; x = not tested or not shown; + = active, no number; [ ] = dose if it differs, or a comment.

SMILES	RGS16-Gao HTS	RGS4-Gao reg	GSH bead fluor	RGS8-Gao	Avidin bead fluor	RGS7-Gao reg
COc1cccc(C(=O)C2CN(c3ccccc3)CC2c2ccc(Cl)cc2)c1 (stereo not given)	95.7	100.7	6	99.6	11	103.1
O=C(Oc1cccnc1)c1cccc(Cl)c1	110.7	106.8	267*	106.4	6	104.4
COc1ccc(OCCC(=O)OCC(=O)NCc2ccco2)cc1	92.2	92.5	259*	99.1	6	94.4
CC(CCc1ccco1)NC(=O)Nc1cccc(F)c1 (stereo not given)	108.4	105.8	52	103.4	10	107.3
Cc1ccc(S(=O)(=O)N(C)C)cc1NC(=O)c1ccncc1	101.2	102.9	15	98.5	11	102.2
O=C(Nc1cccc2ccccc12)N1CCOCC1	110.0	105.7	28	102.6	19	105.7
O=C(Nc1ccc(O)c(-c2nc3ccccc3o2)c1)C1(c2ccc([N+](=O)[O-])cc2)CCCC1	98.6	98.1	11	102.0	10	97.0
Cc1ccc(NC(=O)CN2C(=O)N/C(=C/c3cc(C)n(-c4ccc(C(=O)O)cc4)c3C)C2=O)cc1	100.2	103.0	19	99.4	10	99.9
O=C(Nc1ncc(Cl)cc1Cl)c1c(F)cccc1Cl	101.1	103.0	10	101.7	12	u
CCC(C)N1C(=O)S/C(=C/c2ccc(N3CCOCC3)cc2C)C1=O (stereo not given)	105.9	101.0	11	103.9	8	99.5
CCCN(CCC)c1nc(Cl)nc(NCCN2CCOCC2)n1	108.3	102.3	9	105.1	20	103.7
COC(=O)c1ccc(-c2ccc(C(=O)N3CCCN(C)CC3)cc2)cc1	109.4	103.5	256*	100.7	6	103.0
CN1CC(=O)N(CCOc2ccccc2)C1=O	107.3	101.6	263*	100.5	8	99.0
CCC(CC)NC(=O)c1ccc2nc[nH]c2c1	102.3	102.7	262*	101.6	9	96.2
CCCC(=O)OCC(=O)Nc1cc(C(C)(C)C)nn1-c1ccccc1	117.6	118.3	91*	103.0	14	112.5
CCCc1cc(C(=O)N2CCN(C(c3ccccc3)c3ccccc3)CC2)no1	101.0	98.7	18	102.3	7	97.0
c1ccc(Nc2cc(Nc3ccccc3)[nH]n2)cc1	81.2	97.4	29	97.5	7	99.2
O=C(OCC(=O)N1CCOCC1)c1ccc2c(c1)OCCO2	-154.4	32.1*	12	41.9*	1	29.8*
CCOc1ccc(/C(O)=C2\C(=O)C(=O)N(c3cc(C)on3)C2c2ccccc2OC)cc1 (stereo not given)	162.4	142.4	15	115.7	76*	137.5
Cc1ccc(-c2nc(CSCC(=O)N3CCN(C(=O)c4ccco4)CC3)c(C)o2)cc1	99.7	98.6	15	99.9	6	98.3
O=C(CCCn1c(=O)c2ccccc2n(Cc2ccccc2)c1=O)NCc1ccco1	136.4	127.4	10	109.5	60*	122.0
O=C1CNC(=S)N1CCOc1ccccc1	99.3	95.0	x	98.8	7	u
Cc1cc(C)cc(N2CCCC2=O)c1	100.5	101.1	14	101.8	22	99.7
OCCN(Cc1ccccc1)Cc1ccc(C(F)(F)F)cc1	101.7	101.6	25	100.4	25	98.3
CC(Sc1ccccc1)C(=O)Nc1ccc(S(=O)(=O)N2CCOCC2)cc1 (stereo not given)	55.0	106.9	23	92.8	4	100.0
SMILES	RGS16-Gao HTS	RGS4-Gao reg	GSH bead fluor	RGS8-Gao	Avidin bead fluor	RGS7-Gao reg
CCCCn1c(SCC(=O)N2CC(C)CC(C)C2)nc2cc(S(N)(=O)=O)ccc21 (stereo not given)	93.6	91.6	262*	93.0	6	91.2
O=C(c1cccs1)N1CCCC(c2ccccc2)C1 (stereo not given)	103.5	100.0	21	102.7	10	101.9
O=C(CCn1c(=O)sc2ccccc21)NCc1ccco1	183.5	123.4	120*	120.7	14	120.2
CC(C)c1cc(C(=O)OCC(=O)NC(=O)NCc2ccco2)c(O)c(C(C)C)c1	104.9	102.6	9	101.4	9	u
CCn1c(COc2ccc(=O)n(-c3ccccc3)n2)nnc1SCc1cccc(OC)c1	-13.3*	-20.1*	12	13.1*	-1	-3.1*
CCCCN1C(=O)c2ccc(C(=O)Nc3c(N)n(CCCC)c(=O)n(C)c3=O)cc2C1=O	100.7	106.7	271*	100.7	8	102.9
CC(C)(C)OC(=O)N/N=C\c1ccc([N+](=O)[O-])s1	103.7	104.0	15	103.4	9	104.1
O=C(CSCc1ccccc1)Nc1cccc(C(=O)Nc2ccc(C(=O)O)cc2)c1	102.2	102.0	19	99.2	53*	116.6
COc1ccc(NC(=O)Cn2cnc3ccccc3c2=O)cc1OC	113.0	101.2	17	88.5	6	93.5
O=C(NC1CCCCC1)C(c1ccco1)N(C(=O)c1csnn1)C1CCCC1 (stereo not given)	26.0	35.8*	30	27.8*	3	29.2*
CC(C)COc1nc2c(c(=O)n(C)c(=O)n2C)n1C	94.2	91.8	x	91.2	5	u
N#CCC(=O)Nc1ccccc1C(=O)O	130.8	110.0	264*	107.9	7	107.9
C=CCn1c(-c2ccc(C)cc2)nc2ccccc21	104.8	103.1	31	101.0	47*	113.7
O=C(COc1ncnc2sccc12)Nc1cccc(S(=O)(=O)N2CCCC2)c1	99.1	97.1	x	100.7	4	u
Cc1onc(-c2c(F)cccc2Cl)c1C(=O)OCC(=O)Nc1c(C)n(C)n(-c2ccccc2)c1=O	100.3	97.4	279*	100.2	6	98.1
CCOC(=O)c1sc(NC(=S)NC(=O)C2CCCC2)cc1C	103.6	105.6	12	103.0	49*	139.1
COC(=O)CCNS(=O)(=O)c1ccc2ccccc2c1	75.9	106.1	6	90.3	66*	129.8
COC(=O)c1cc(NC(=O)c2cccc(Cl)c2)c(=O)oc1/C=C/Nc1cc(C)cc(C)c1	108.0	106.4	173*	99.3	16	104.2
COc1ccc(-n2c(=O)c3ccccc3n(Cc3ccc(F)cc3)c2=O)cc1OC	102.5	101.6	20	95.5	104*	139.5
CCOC(=O)c1cc(-c2ccc(OC)cc2)nc2c1c(C)nn2CCC#N	101.1	102.7	11	100.2	56*	105.2
CN1CCN(C(=O)C(C(=O)c2ccc(F)cc2)n2ccccc2=O)CC1 (stereo not given)	113.3	108.0	35	106.9	59*	116.1
O=C(O)c1cc(-c2cccnc2)nn1-c1ccccn1	106.0	99.0	260*	99.0	7	99.8
CC(=O)Nc1nonc1-c1nc2ccccc2n1CCC#N	109.1	96.6	25	105.7	9	96.7
FC(F)(F)c1ccc(-n2ccnc2)nc1	28.4	82.3	265*	77.7	5	85.8
CCCCC(CC)COC1(c2ccccc2)OC(=O)c2ccccc21 (stereo not given)	115.2	97.2	15	107.1	6	95.7
